The source of these data is PubChem BioAssay (NCATS).

Each structure is given as a SMILES string. Results filed as inconclusive are left out. A number with no mark means an inactive call. The call rests on the fitted dose curve; in most records, active means well fitted inhibition curve with a large enough effect; inconclusive means small, poorly fitted or top-dose-only effect; inactive means flat fitted curve, though single readings scatter.
On the % scale 0 is the no-effect control and ±100 the full control effect.

A short description of the first assay: Drug repurposing screens with cells derived from glioblastoma tumor samples (AID 1345199). Further: nearly all actives have a fitted effect of over 40% in size. The following applies: GBM patient neurospheres viability, ATP luminescence, 48 h; at 45.9 µM (top of the series); tumour line D. The method in brief: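 Four patient lines of CD133+ GBM neurospheres were screened at several concentrations; hits were retested in those lines plus three slower-growing GBM lines, using 48-hour treatment and ATP-based viability.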
As for `CC(C)CN(C[C@@H](O)[C@H](Cc1ccccc1)NC(=O)O[C@H]1CO[C@H]2OCC[C@H]21)S(=O)(=O)c1ccc(N)cc1`, the activity, negative = cell killing was -22.5%.

For `COc1cc2c(cc1OC)CC(=O)N(CCCN(C)C[C@H]1Cc3cc(OC)c(OC)cc31)CC2`, the activity, negative = cell killing is -19.2%.

Consider `O=C(O)c1nc(=O)[nH]c(=O)[nH]1`, for which the activity, negative = cell killing is 6.49%.

With `N#Cc1c(N(CC(=O)O)CC(=O)O)sc(C(=O)O)c1CC(=O)O`, the activity, negative = cell killing is 0.729%.

`CCC[C@H](N[C@@H](C)C(=O)N1[C@@H]2CCCC[C@H]2C[C@H]1C(=O)O)C(=O)OCC`: the activity, negative = cell killing is -19.1%.

As for `CC(C)(CO)[C@@H](O)C(=O)NCCC(=O)O`, the activity, negative = cell killing is -3.38%.

As for `CCCCCCCCCCCCCCCC(=O)O[C@H]1[C@@H](O)[C@@H](O)[C@@H]([C@H](NC(=O)[C@@H]2C[C@@H](CCC)CN2C)[C@H](C)Cl)O[C@@H]1SC`, the activity, negative = cell killing is -15.1%.

With `CC[C@H]1OC(=O)[C@H](C)[C@@H](O[C@H]2C[C@@](C)(OC)[C@@H](O)[C@H](C)O2)[C@H](C)[C@@H](O[C@@H]2O[C@H](C)C[C@H](N(C)C)[C@H]2O)[C@](C)(O)C[C@H](C)C(=NOCOCCOC)[C@H](C)[C@@H](O)[C@]1(C)O`, the activity, negative = cell killing is 4.24%.

Turning to `CN1CC(=O)N2C(Cc3c([nH]c4ccccc34)[C@H]2c2ccc3c(c2)OCO3)C1=O` (stereo not given in full), the activity, negative = cell killing is -11.4%.

For the compound `CN1CCN2c3ncccc3Cc3ccccc3C2C1` (stereo not given), the activity, negative = cell killing is -14.6%.

Still in this assay, the particulars now being: GBM patient neurospheres viability, ATP luminescence, 48 h; at 46 µM (top of the series); tumour line A.
For the compound `O=C(O)c1nc(=O)[nH]c(=O)[nH]1`, the activity, negative = cell killing is -9.41%.

Consider `N#Cc1c(N(CC(=O)O)CC(=O)O)sc(C(=O)O)c1CC(=O)O`, for which the activity, negative = cell killing is -24.3%.

As for `CCC[C@H](N[C@@H](C)C(=O)N1[C@@H]2CCCC[C@H]2C[C@H]1C(=O)O)C(=O)OCC`, the activity, negative = cell killing is -33%.

The same assay, now with this note: GBM patient neurospheres viability, ATP luminescence, 48 h; at 46.1 µM (top of the series); tumour line C.
For `CC(C)CN(C[C@@H](O)[C@H](Cc1ccccc1)NC(=O)O[C@H]1CO[C@H]2OCC[C@H]21)S(=O)(=O)c1ccc(N)cc1`, the activity, negative = cell killing was -17%.

Turning to `CCC(=O)OCC(=O)[C@@]1(OC(=O)CC)[C@@H](C)C[C@@H]2[C@H]3CCC4=CC(=O)C=C[C@]4(C)[C@@]3(F)[C@@H](O)C[C@@]21C`, the activity, negative = cell killing is 2.82%.

For `COc1cc2c(cc1OC)CC(=O)N(CCCN(C)C[C@H]1Cc3cc(OC)c(OC)cc31)CC2`, the activity, negative = cell killing was -34%.

Take `Fc1ccc(C(c2ccc(F)cc2)N2CCN(CC=Cc3ccccc3)CC2)cc1`: the activity, negative = cell killing was -6.32%.

Regarding `O=C(O)c1nc(=O)[nH]c(=O)[nH]1`, the activity, negative = cell killing is -6.32%.

For `N#Cc1c(N(CC(=O)O)CC(=O)O)sc(C(=O)O)c1CC(=O)O`, the activity, negative = cell killing was 4.23%.

Take `CCC[C@H](N[C@@H](C)C(=O)N1[C@@H]2CCCC[C@H]2C[C@H]1C(=O)O)C(=O)OCC`: the activity, negative = cell killing is -16.9%.

Consider `CC(C)(CO)[C@@H](O)C(=O)NCCC(=O)O`, for which the activity, negative = cell killing was -2.72%.

For `CCCCCCCCCCCCCCCC(=O)O[C@H]1[C@@H](O)[C@@H](O)[C@@H]([C@H](NC(=O)[C@@H]2C[C@@H](CCC)CN2C)[C@H](C)Cl)O[C@@H]1SC`, the activity, negative = cell killing is 10.8%.

For the compound `CC[C@H]1OC(=O)[C@H](C)[C@@H](O[C@H]2C[C@@](C)(OC)[C@@H](O)[C@H](C)O2)[C@H](C)[C@@H](O[C@@H]2O[C@H](C)C[C@H](N(C)C)[C@H]2O)[C@](C)(O)C[C@H](C)C(=NOCOCCOC)[C@H](C)[C@@H](O)[C@]1(C)O`, the activity, negative = cell killing was -6.06%.

Consider `CN1CC(=O)N2C(Cc3c([nH]c4ccccc34)[C@H]2c2ccc3c(c2)OCO3)C1=O` (stereo not given in full), for which the activity, negative = cell killing was -21.6%.

For the compound `CN1CCN2c3ncccc3Cc3ccccc3C2C1` (stereo not given), the activity, negative = cell killing is 14.4%.
